Shown are actives, neighbours in structure and some others; about 7.5% of the full set was active somewhere.
NPC1 prom act – NPC1 promoter activation; Huh7 NPC1 promoter luciferase reporter, 24 h; Potency, µM (series often up to 9.22 µM), actives largely listed as activators; hit rate 2.4% among 320,000; AID 485313; further: nearly all actives have a fitted effect of over 60% in size
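In 1536-well qHTS, Huh7 cells harboring an NPC1 promoter–luciferase construct received compound for 24 h; activation was quantified by luminescence following luciferase reagent addition.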
Rab9 promoter act – activators of Rab9 promoter | Huh7 Rab9 promoter-luciferase reporter, luminescence, 24 h | Potency, µM (titrated, usually from 9.22 µM), usual class: activators | hit rate 2.8% among 320,000; further: nearly all actives have a fitted effect of over 60% in size
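Cell-based reporter: Huh7 stable for Rab9 promoter-driven luciferase, plated in reduced-serum medium with 10% FBS at 1500 cells/well, compound-treated 24 h at 37 °C, luminescence read after 10 min reagent.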
ELG1 genotox – genotoxicity induction in ELG1-luciferase HEK293T cells. HEK293T ELG1-luciferase reporter, luminescence, 16 h. hit rate 1.3% among 330,000. Potency, µM (highest dose often 46 µM), usual class: activators. AID 504466; further: nearly all actives have a fitted effect of over 60% in size
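Genotoxic stress is detected as increased luminescence from luciferase-tagged ELG1 in HEK293T cells, measured with ONE-Glo after a 16 hr treatment at 37 °C.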
SMN2 splice enh – enhancers of SMN2 splice variant expression; hit rate 2.8% among 210,000; Potency, µM (titrated, usually from 46.1 µM), hits mostly activators; HEK293 SMN2-luciferase splicing reporter, luminescence, 30-36 h; further: nearly all actives have a fitted effect of over 55% in size
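HEK293 cells carry an SMN2 […]–luciferase reporter in which exon 7 inclusion puts luciferase in frame. Cells were plated 10-12 h before compound addition, then incubated 30-36 h at 37C. ONE-Glo luminescence was read; sodium butyrate at 4.5 mM final served as control.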
KinaseGlo FLuc – Kinase-Glo luciferase inhibition (counter-screen); Q27757; hit rate 0.28% among 200,000; Kinase-Glo luciferase, ATP luminescence, 8 min; Potency, µM (top dose mostly 38.3 µM), usual class: inhibitors; further: nearly all actives have a fitted effect of over 60% in size
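Compounds were added to a substrate mix at pH 7.2 (50 mM imidazole, 10 uM ATP, within the enzyme's linear range), followed by Kinase-Glo detection reagent; luminescence was measured after 8 minutes at ambient temperature.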
FLuc counter – firefly luciferase modulation, counter-screen for miR-21 project; Potency, µM (doses to about 57.5 µM), hits mostly inhibitors; AID 588342; P08659; hit rate 6.9% among 360,000; purified FLuc, Km substrates, luminescence inhibition; further: nearly all actives have a fitted effect of over 55% in size
Target sequence (P08659 whole entry, looked up): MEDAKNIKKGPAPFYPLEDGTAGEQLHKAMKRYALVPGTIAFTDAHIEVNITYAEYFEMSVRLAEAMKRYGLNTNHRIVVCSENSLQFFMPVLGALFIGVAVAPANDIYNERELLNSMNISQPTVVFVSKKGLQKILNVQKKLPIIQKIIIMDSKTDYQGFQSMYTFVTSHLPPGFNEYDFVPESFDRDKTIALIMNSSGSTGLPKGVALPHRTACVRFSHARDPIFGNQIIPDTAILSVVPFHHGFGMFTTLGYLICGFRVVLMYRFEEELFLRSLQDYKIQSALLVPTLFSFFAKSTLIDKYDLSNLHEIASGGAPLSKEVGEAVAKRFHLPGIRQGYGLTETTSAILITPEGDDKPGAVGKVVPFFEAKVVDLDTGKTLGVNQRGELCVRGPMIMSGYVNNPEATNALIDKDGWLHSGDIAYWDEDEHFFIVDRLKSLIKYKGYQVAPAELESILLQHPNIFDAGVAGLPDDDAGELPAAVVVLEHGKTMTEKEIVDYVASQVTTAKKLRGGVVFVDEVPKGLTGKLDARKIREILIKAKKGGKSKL
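Purified P. pyralis luciferase, 10 nM final, with Km-level 10 uM D-luciferin and 10 uM ATP in 50 mM Tris acetate pH 7.5, 10 mM Mg acetate, 0.01% Tween-20, 0.05% BSA; 6-point qHTS titration about 60 µM downward; luminescence read.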
Large screens that a line does not name were inactive. The call rests on the fitted dose curve; in most records, active means well fitted curve in the direction sought with a large enough effect; inconclusive means small, poorly fitted or top-dose-only effect, or another doubt; inactive means no such curve, though single readings can be large; an effect the other way counts as inactive or inconclusive.

CN(C)CCCNC(=O)C[C@H]1C[C@H](C(=O)N2CCOCC2)[C@@]2(C)c3[nH]c4cc(-c5ccco5)ccc4c3CCN2C1=O	none (no result: NPC1 prom act, Rab9 promoter act, SMN2 splice enh, KinaseGlo FLuc, FLuc counter)
N#Cc1nc(-c2ccccc2)oc1N1CCCCC1	none
O=C(Nc1nc2ccc(Cl)cc2s1)c1ccc(Br)o1	NPC1 prom act 3.55µM, Rab9 promoter act 1.12µM, ELG1 genotox inconclusive, SMN2 splice enh 11.2µM, FLuc counter 2.39µM
O=C(O)Cn1c(COc2ccc(Cl)cc2)nc2ccccc21	FLuc counter 11µM (no result: SMN2 splice enh, KinaseGlo FLuc)
FC(F)Oc1ccc(-c2csc(NNC3=NCCCCC3)n2)cc1	FLuc counter inconclusive
CC(=O)/C=C1\C(=O)N(C)c2ccccc21	none (no result: ELG1 genotox, SMN2 splice enh, KinaseGlo FLuc, FLuc counter)
COc1cc(C=C(c2nc3ccccc3s2)c2nc3ccccc3s2)cc(OC)c1O	FLuc counter 15µM
C(=N\Nc1ccccn1)/c1c[nH]c2ccccc12	ELG1 genotox inconclusive, FLuc counter 15µM (no result: SMN2 splice enh, KinaseGlo FLuc)
C/C(=N\N(C)C)C1=C(O)c2ccccc2C1=O	FLuc counter inconclusive
COc1cccc(-n2c(SCC(=O)c3ccc(Cl)cc3)nc3c([nH]c4ccccc43)c2=O)c1	none (no result: NPC1 prom act, Rab9 promoter act, ELG1 genotox, SMN2 splice enh, KinaseGlo FLuc)
Cc1ccc(NC(=O)CC2Nc3ccccc3NC2=O)cc1Cl (stereo not given)	ELG1 genotox inconclusive, FLuc counter 23.9µM
CC(=O)OCC(=O)[C@@]1(O)CCC2C3CC[C@H]4CC(O)CC[C@@]4(C)C3C(=O)C[C@]21C (stereo not given in full)	none (no result: NPC1 prom act, Rab9 promoter act, ELG1 genotox, FLuc counter)
CCCc1cc(=O)oc2cc(OC(=O)CN3C(=O)NC4(CCCC4)C3=O)ccc12	none (no result: SMN2 splice enh, KinaseGlo FLuc)
CC(C)CC(=O)n1sc(NC(=O)c2ccccc2)nc1=O	FLuc counter 21µM
CCOc1ccc2nc(SCCNS(=O)(=O)c3ccccc3)sc2c1	FLuc counter inconclusive
Cc1ccc(C(=O)N/N=C/c2ccoc2)cc1C	NPC1 prom act inconclusive, Rab9 promoter act inconclusive, ELG1 genotox inconclusive, FLuc counter 27µM (no result: SMN2 splice enh, KinaseGlo FLuc)
COc1cc(/C=C2/C(=O)NN(c3cccc(C)c3)C2=O)cc([N+](=O)[O-])c1O	FLuc counter 21µM
O=C(CSc1ncc2c(n1)-c1cc(Cl)ccc1N(Cc1ccccc1F)S2(=O)=O)Nc1cccc(C(F)(F)F)c1	none (no result: NPC1 prom act, Rab9 promoter act, ELG1 genotox, SMN2 splice enh, KinaseGlo FLuc)
CCn1c(SCC(=O)N2CCOCC2)nnc1C(C)NC(=O)c1ccccc1 (stereo not given)	none (no result: SMN2 splice enh, KinaseGlo FLuc)
O=C(Nc1nnc(-c2ccc(Cl)cc2)o1)c1cccc(N2C(=O)CCC2=O)c1	FLuc counter 12µM
CCN(C(=O)COC(=O)CCC1CCCC1)c1c(N)n(Cc2ccccc2)c(=O)[nH]c1=O	none (no result: SMN2 splice enh, KinaseGlo FLuc)
COc1cccc(/C=N/Nc2ncnc(Cl)c2N)c1O	ELG1 genotox 13µM, FLuc counter 9.5µM (no result: SMN2 splice enh)
CCOC(=O)c1sc(NC(=O)c2nc3ncccn3n2)c(C(=O)OC)c1C	none (no result: NPC1 prom act, Rab9 promoter act, ELG1 genotox, KinaseGlo FLuc)
COc1ccc(-c2ccc(SCC(=O)c3cccs3)nn2)cc1OC	SMN2 splice enh inconclusive, FLuc counter 19µM
Nc1nc(N)nc(-c2cc(O)ccc2O)n1	NPC1 prom act inconclusive (no result: SMN2 splice enh, KinaseGlo FLuc)
O=c1oc2ccc3ccccc3c2cc1-c1nnc(-c2ccccc2)o1	none
CC(=O)Nc1cccc(-c2csc(NCc3ccccc3)n2)c1	FLuc counter 21µM (no result: SMN2 splice enh)
Cc1cccc(C(=O)n2c(=S)nc3cc(C)ccn32)c1	NPC1 prom act 0.562µM, Rab9 promoter act 0.251µM, ELG1 genotox 0.461µM, FLuc counter 0.19µM (no result: SMN2 splice enh, KinaseGlo FLuc)

Screening data from PubChem BioAssay.
